Test results published in the supplement of paper PMC13380429.
Counter-ions that a name gives are not always drawn.

System: Vero E6 infected with SARS-CoV-2
Assay: inhibition of SARS-CoV-2 cytopathic effect; higher = more antiviral protection, active = above 15
Conditions: 48 h

Measured: inhibition of SARS-CoV-2 cytopathic effect

Cc1ccc(S(N)(=O)=O)cc1 [para-toluenesulfonamide]
inactive: 1 nM 3.73% | 8.33 nM 1.88% | 100 nM 1.14% | 833.33 nM 0.12% | 10000 nM -5.38%

CNC(=O)c1ccc(C)c(-n2c(C)cc(OCc3ccc(F)cc3F)c(Br)c2=O)c1
inactive: 1 nM -1.52% | 8.33 nM -2.37% | 100 nM -3.51% | 833.33 nM -2.74% | 10000 nM -7.45%

N=c1ccn2c(n1)O[C@H]1[C@H](O)[C@@H](CO)O[C@H]12 [Cyclocytidine HCl]
inactive: 1 nM 1.24% | 8.33 nM 1% | 100 nM 0% | 833.33 nM -0.83% | 10000 nM -4.27%

O=C(CN1CCN(Cc2ccc3c(c2)OCO3)CC1)N1c2ccccc2Sc2ccccc21 [fenoverine]
inactive: 1 nM 0.16% | 8.33 nM -2.81% | 100 nM 4.98% | 833.33 nM -0.47% | 10000 nM -3.71%

COCCc1ccc(OCC(O)CNC(C)C)cc1 (stereo not given) [metoprolol]
inactive: 1 nM 2% | 8.33 nM 1.22% | 100 nM -0.12% | 833.33 nM -0.66% | 10000 nM 1.25%

O[C@H]1CC[C@H](Nc2nc(-c3ccccc3)nc3[nH]ccc23)CC1
inactive: 1 nM -1.91% | 8.33 nM -3.12% | 100 nM -4.27% | 833.33 nM -1.49% | 10000 nM -0.8%

CNCCC(Oc1ccccc1OC)c1ccccc1 (stereo not given) [nisoxetine]
inactive: 1 nM -1.97% | 8.33 nM 0.21% | 100 nM 4.4% | 833.33 nM 7.73% | 10000 nM -0.07%
